High-throughput results deposited in PubChem BioAssay by several laboratories.
Mdm2 MdmX PPI – human Mdm2/MdmX binding inhibition | O15151+Q00987 | SaOS-2 split-luciferase Mdm2/MdmX complementation, luminescence | inhibition, % at 8 µM | actives 3% (n = 330,000) | AID 485346;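 active = inhibition of at least 50% at 8 µM in the primary screen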
HIF-2a inh – HIF-2a inhibition; 786-0 RCC cells HIF-2a reporter, luciferase luminescence, overnight; inhibition, % at 18.8 µM; actives 0.72% (n = 360,000);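 active = inhibition of the luminescence signal of 40% or more relative to plate controls, in a single-dose primary screen at 18.75 µM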
Peg3 promoter – Peg3 promoter activity inhibition. AID 588405. HeLa PEG-Prom luciferase reporter, luminescence, overnight. actives 1.7% (n = 360,000). inhibition, % at 20 µM;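 active = inhibition of at least 50% at 20 µM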
KKLEB tox – reduces viability of KKLEB cystic fibrosis airway cells; KKLEB CF airway cells viability, ATPlite luminescence, overnight; stronger effect = lower value; cells stimulated with P. aeruginosa culture filtrate; activity change (cytotoxicity), % at 5 µM; actives 0.36% (n = 360,000);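 active = corrected activity change at or below -50% at 5 µM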
ABHD5-PLIN5 inh – inhibitors of human ABHD5-perilipin-5 interaction | Split G. princeps luciferase complementation, luminescence, 4 h | inhibition, % at 4 µM | actives 0.78% (n = 360,000);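 active = inhibition above the mean inhibition across every tested compound plus 3 SD, cut at about 22% in these data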;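 also: 0% = DMSO only wells and the 100% control is not disclosed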
Target sequence (Q00G26 whole entry, looked up): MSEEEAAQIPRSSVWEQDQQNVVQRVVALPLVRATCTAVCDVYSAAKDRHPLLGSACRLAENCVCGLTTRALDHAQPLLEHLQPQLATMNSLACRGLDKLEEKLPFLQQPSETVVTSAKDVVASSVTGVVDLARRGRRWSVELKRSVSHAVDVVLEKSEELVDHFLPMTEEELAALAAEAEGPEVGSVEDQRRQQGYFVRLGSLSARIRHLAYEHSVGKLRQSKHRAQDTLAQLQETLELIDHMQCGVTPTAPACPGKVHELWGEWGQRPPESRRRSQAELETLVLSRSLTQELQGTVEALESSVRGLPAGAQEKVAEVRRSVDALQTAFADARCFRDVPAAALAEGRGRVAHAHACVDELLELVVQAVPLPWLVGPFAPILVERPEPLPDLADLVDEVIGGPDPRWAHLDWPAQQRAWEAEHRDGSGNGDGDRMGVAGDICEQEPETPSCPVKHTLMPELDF
Target sequence (Q8WTS1 whole entry, looked up): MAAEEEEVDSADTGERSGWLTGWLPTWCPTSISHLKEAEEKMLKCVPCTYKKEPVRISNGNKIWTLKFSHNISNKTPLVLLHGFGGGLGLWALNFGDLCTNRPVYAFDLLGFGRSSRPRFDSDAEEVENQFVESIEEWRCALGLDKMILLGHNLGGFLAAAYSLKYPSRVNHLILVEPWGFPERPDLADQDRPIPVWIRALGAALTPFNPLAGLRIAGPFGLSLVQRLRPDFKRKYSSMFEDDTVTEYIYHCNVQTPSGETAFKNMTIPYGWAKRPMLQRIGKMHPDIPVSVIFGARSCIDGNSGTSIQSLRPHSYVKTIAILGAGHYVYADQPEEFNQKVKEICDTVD
CF NFkB inh – blocks PAF-induced NF-kB reporter in cystic fibrosis cells; KKLEB NF-kB-GFP reporter, GFP fluorescence overnight; inhibition, % at 5 µM; actives 0.86% (n = 360,000); AID 588850;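 active = at least 50% inhibition at 5 µM, scaled per plate between neutral and stimulator controls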;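 also: PAF is a Pseudomonas aeruginosa culture filtrate used as stimulus; plate controls were PAF-stimulated DMSO wells for no effect and unstimulated DMSO wells for full effect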
Mdm2 MdmX conf-1 – confirmation of human Mdm2/MdmX interaction inhibitors | shares compounds with Mdm2 MdmX PPI | Mdm2-MdmX binding, luminescent assay | inhibition, % at 8 µM | actives 55% (n = 10,000) | AID 489028
FLuc counter – counter-screen for Mdm2/MdmX inhibitors: full-length luciferase; shares compounds with Mdm2 MdmX PPI; SaOS-2 full-length luciferase counterscreen, luminescence; inhibition, % at 8 µM; actives 77% (n = 6,200); AID 504607;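 active = mean inhibition at 8 µM reaching about 37%, which flags the compound as non-specific, limit read from the data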;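 also: p53-null SaOS-2 cells with luciferase driven by a doxycycline-inducible promoter; compound on cells about two nights before reading with doxycycline added after day one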
CF NFkB inh conf – CF NF-kB inhibition confirmation, single concentration | shares compounds with CF NFkB inh | inhibition, % at 5 µM | actives 64% (n = 1,300) | KKLEB CF airway cells, PAF-induced NF-kB-GFP fluorescence, overnight;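 also: stimulus PAF is a Pseudomonas aeruginosa filtrate and not platelet activating factor; plate controls were DMSO wells with stimulus for no effect and unstimulated DMSO wells for full effect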
ABHD5-PLIN5 conf – confirmation of human ABHD5-PLIN5 interaction inhibitors; biochemical ABHD5-PLIN5 interaction, luminescence; inhibition, % at 4 µM; shares compounds with ABHD5-PLIN5 inh; actives 67% (n = 2,200); in the data active = inhibition above about 23%;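 also: 0% = DMSO vehicle wells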
HNF4 counter – active in HNF4 split-luciferase counter-screen for ABHD5-PLIN5 inhibitors. shares compounds with ABHD5-PLIN5 inh. HNF4 dimerization, luminescence, biochemical. inhibition, % at 4 µM. actives 77% (n = 2,200);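 active = mean inhibition across replicate wells exceeding the computed hit threshold, cut at about 13% in these data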;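 also: light from luciferase halves that rejoin when HNF4 fusion proteins dimerize; 0% = DMSO only wells and the 100% control is not given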
Mdm2 MdmX conf-2 – confirmation of inhibitors of human Mdm2/MdmX interaction, set 2. AID 504601. actives 99% (n = 740). SaOS-2 split-luciferase Mdm2/MdmX complementation, luminescence. inhibition, % at 8 µM. shares compounds with HIF-2a inh;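 active = mean inhibition of the luminescence signal across two replicates at or above 26 percent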
HIF-2a conf – HIF-2a inhibition, single concentration confirmation | shares compounds with HIF-2a inh | 786-0 RCC cells, HIF-2a luciferase reporter luminescence, overnight | inhibition, % at 18.8 µM | actives 56% (n = 1,800) | AID 651580;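 active = mean inhibition across four replicates of at least 40 percent at the single tested concentration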
HIF-1a counter – inhibits HIF-1a reporter, a counter-screen for HIF-2a inhibitors; shares compounds with HIF-2a inh; MiaPaCa-2 HIF-1a luciferase reporter, desferoxamine, overnight; inhibition, % at 18.8 µM; actives 72% (n = 1,800);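 active = mean inhibition of the reporter signal across four replicates at the single tested dose of 50% or more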
* = called active by the depositor; · = not tested or not shown. The list is not random: actives were taken first. Their share in the collection is about 4.6%. Rule as the data show it, unless noted: active = inhibition above about 40%; inactive = the rest.

SMILES	Mdm2 MdmX PPI	HIF-2a inh	Peg3 promoter	KKLEB tox	ABHD5-PLIN5 inh	CF NFkB inh	Mdm2 MdmX conf-1	FLuc counter	Mdm2 MdmX conf-2	others
C#CCn1c(S(=O)(=O)Cc2ccc(F)cc2)nc(-c2ccccc2)c1-c1ccccc1	96.7*	-5.6	11.0	2.7	-8.3	8.8	90.7*	51.5*	101.2*
Cc1cc(=O)[nH]c(N=N/C(=N/Nc2ccccc2C)c2ccccc2)n1	68.7*	-28.4	22.2	2.2	-2.0	-0.1	82.3*	49.0*	84.0*
Cc1c(NC(=O)c2cccc(NC(=O)COc3ccccc3)c2)c(=O)n(-c2ccccc2)n1C	17.7	-2.7	-12.1	15.6	-6.1	-7.7	·	·	·
COc1ccc(-c2oc3c(OC)c(OC)c(OC)c(O)c3c(=O)c2OC)cc1OC	78.7*	-4.9	42.0	-4.8	6.9	-9.1	87.2*	47.5*	74.0*
Cc1cccc(CNc2ncnc3ccc(-c4cccnc4)cc23)c1	10.3	31.8	19.1	-27.1	11.9	26.3	·	·	·
COc1cc(C)ccc1Oc1ccc([N+](=O)[O-])cc1	·	-53.7	-31.0	4.8	-1.6	13.9	·	·	·
O=CC1=C(c2ccccc2)Oc2ccccc2O1	56.8*	45.6*	97.9*	-4.6	30.0*	36.7	7.8	·	·	ABHD5-PLIN5 conf=72.9*;HNF4 counter=31.0*;HIF-2a conf=12.1;HIF-1a counter=106.9*
COc1ccc(C(=O)c2no[n+]([O-])c2C(=O)c2ccc(OC)cc2)cc1	62.5*	65.0*	65.8*	-79.6*	-1.3	90.2*	26.4	·	·	HIF-2a conf=15.6;HIF-1a counter=32.6
CCOC(=O)c1c(C)[nH]c(C(=O)CSc2nnnn2-c2ccccc2)c1C	19.6	-9.8	5.1	-1.3	8.7	-0.6	·	·	·
C=CC(=O)Nc1cccc(Oc2ncnc3[nH]cc(-c4cnc5ccccc5c4)c23)c1	92.7*	13.6	42.4	-3.0	11.9	87.1*	78.8*	58.7*	100.0*	CF NFkB inh conf=79.2*
Nc1cccc(C#Cc2ccc3c(c2)C(=O)/C(=C/c2ccsc2)O3)c1	26.7	-116.4	-77.8	16.8	0.5	-36.2	·	·	·
Cc1ccc(C)c(N=Nc2ccc(O)c3ncccc23)c1	97.0*	16.5	0.4	8.4	9.8	-20.7	96.3*	50.6*	100.0*
CN1CCN(C(=O)c2cccc(-c3cc(O)c4ncccc4c3)c2)CC1	26.8	7.6	-57.4	-1.9	8.4	28.5	·	·	·
C[C@H]1C(=O)N(C)CCN1C(=O)c1cccc(OC2CCN(CC(C)(C)C)CC2)c1	9.6	7.8	-1.4	0.5	8.2	8.9	·	·	·
Brc1ccc2ncnc(NCc3ccccc3)c2c1	84.4*	24.6	12.9	-38.0	-2.6	74.9*	81.2*	52.5*	89.9*	CF NFkB inh conf=81.0*
O=S(=O)(CC(CN1CCCC1)N1CCCC1)c1ccc2ccccc2c1 (stereo not drawn)	74.7*	22.0	80.3*	-30.6	6.5	62.3*	85.2*	55.6*	103.2*	CF NFkB inh conf=85.7*
COc1ccc(CNC(=O)c2nc(S(=O)(=O)Cc3ccccc3)ncc2Cl)cc1	76.6*	90.7*	104.2*	-20.5	41.0*	89.5*	93.5*	1.5	·	CF NFkB inh conf=70.8*;ABHD5-PLIN5 conf=89.1*;HNF4 counter=103.0*;HIF-2a conf=63.0*;HIF-1a counter=35.5
COc1ccc(C(=O)/C=C2/C(=O)Nc3ccccc32)c(OC)c1	86.0*	90.6*	103.0*	-40.5	69.2*	84.1*	26.1	·	·	CF NFkB inh conf=28.8;ABHD5-PLIN5 conf=94.7*;HNF4 counter=98.2*;HIF-2a conf=63.5*;HIF-1a counter=88.0*
O=C(NCc1ccccc1)c1nc(S(=O)(=O)Cc2ccccc2)ncc1Cl	73.5*	84.7*	104.7*	-29.8	51.1*	87.4*	66.7*	3.9	·	CF NFkB inh conf=65.9*;ABHD5-PLIN5 conf=88.6*;HNF4 counter=105.5*;HIF-2a conf=90.5*;HIF-1a counter=70.1*
COc1ccc(-c2cn[nH]c2-c2ccc(OCc3ccccc3)cc2O)cc1	78.2*	10.4	16.7	-13.8	-3.8	70.0*	76.9*	54.9*	90.0*	CF NFkB inh conf=88.7*
COc1ccc(N2CC(O)=C(c3nc(-c4ccc(F)cc4)cs3)C2=N)cc1	16.8	2.8	11.6	9.9	-2.9	1.3	·	·	·
CCC1CCCCN1S(=O)(=O)c1ccc(NC(=O)c2nc(S(C)(=O)=O)ncc2Cl)cc1 (stereo not drawn)	97.5*	75.4*	106.6*	-74.1*	90.6*	87.4*	100.2*	0.8	·	ABHD5-PLIN5 conf=99.7*;HNF4 counter=107.4*;HIF-2a conf=100.2*;HIF-1a counter=100.7*
Cc1cccc(Nc2nc(N)nc(CCl)n2)c1C	100.3*	-13.7	57.7*	-84.9*	-3.8	100.1*	100.1*	60.3*	103.2*
Cc1ccc(-n2ncc3c(N4CCCC(C)C4)ncnc32)c(C)c1 (stereo not drawn)	-148.9	-266.6	-329.0	-16.3	-13.1	12.4	·	·	·
COc1ccc(CCNc2cc(C)nc3c(-c4ccc(Cl)cc4)cnn23)cc1OC	38.8	-25.9	10.8	-6.3	4.8	15.2	·	·	·
SMILES	Mdm2 MdmX PPI	HIF-2a inh	Peg3 promoter	KKLEB tox	ABHD5-PLIN5 inh	CF NFkB inh	Mdm2 MdmX conf-1	FLuc counter	Mdm2 MdmX conf-2	others
O=C(Nc1nncs1)C12CC3CC(CC(Cl)(C3)C1)C2	·	19.0	8.2	1.9	-1.2	-0.2	·	·	·
Nc1cccnc1S(=O)(=O)c1ccccc1	17.2	20.2	-0.8	4.5	1.7	0.0	·	·	·
Cc1cc(C)n(CCC(=O)N/N=C/c2c(O)ccc3ccccc23)n1	72.9*	22.3	65.1*	0.5	10.7	-7.0	78.2*	51.9*	88.5*
COC(=O)C1=C(C)N(Cc2ccccc2)C(=NCC2CC2)N[C@H]1c1ccccc1	46.4	4.3	-0.1	-8.6	4.4	7.5	·	·	·
NC(N)=Nc1nc(-c2ccccc2)c2cc(F)ccc2n1	66.4*	40.3*	88.3*	16.3	2.3	-108.5	59.8*	48.8*	·	HIF-2a conf=16.1;HIF-1a counter=79.4*
COc1ccc(CN(C(C)=O)c2cc(C)c([N+](=O)[O-])cc2OC)cc1OC	·	0.0	-0.1	0.6	-5.6	-9.5	·	·	·
